# High-throughput results deposited in PubChem by several laboratories.
# TWEAK Fn14 block: blocks TWEAK-Fn14 interaction in a reporter cell assay; AID 1159606; hit rate 2% among 360,000; TWEAK-stimulated Fn14 reporter cells, luciferase luminescence, 8 h; inhibition, % at 10 µM; in the data active = inhibition above about 50%
# HSP90 refold inh: blocks HSP90-mediated luciferase refolding in reticulocyte lysate. Rabbit reticulocyte lysate, luciferase refolding luminescence, 3 h. inhibition, % at 5.6 µM. hit rate 0.91% among 290,000. AID 1789;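 active = inhibition above the screen-wide mean plus 3 SD, computed separately per campaign, cut at about 16% in these data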;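 note: 0% = DMSO wells and 100% = 60 µM geldanamycin wells; inhibitors lower the luminescence because luciferase stays unfolded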
# TROY signal inh: blocks TROY-dependent signaling in reporter cells | inhibition, % at 10 µM | AID 1347056 | hit rate 0.98% among 360,000 | Q293 LMP1-TROYcd NF-kB luciferase reporter, 4 h;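 active = compounds whose plate-normalised and pattern-corrected inhibition of the luciferase reporter signal at the single screening dose is 50% or more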
# HIF-2a inh: inhibitors of HIF-2a; 786-0 RCC cells HIF-2a reporter, luciferase luminescence, overnight; inhibition, % at 18.8 µM; hit rate 0.72% among 360,000;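 active = inhibition of the luminescence signal of 40% or more relative to plate controls, in a single-dose primary screen at 18.75 µM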
# C8 TRAIL sens: caspase-8 TRAIL sensitization | NB7+C8 cells + TRAIL, ATPlite viability luminescence | inhibition (viability loss, TRAIL sensitization), % at 10 µM | hit rate 1% among 360,000;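 active = compounds causing at least 50% loss of cell viability in the single-dose screen, relative to plate controls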
# aSyn 5UTR inh: MLPCN primary screen, SNCA 5' untranslated region | alpha-synuclein 5'UTR reporter, inhibitor activity | hit rate 0.82% among 300,000 | AID 1813 | inhibition, % (tested at 7.5 µM); in the data active = inhibition above about 60%; inconclusive = no clear call, values can overlap the other calls;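 note: H4 neuroglioblastoma cells stably carrying SNCA 5'UTR luciferase fusion; 0% = DMSO wells and 100% = positive control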
# Active calls of the source: *; ? = inconclusive; / = no result shown. This is a sample that favours compounds with a hit; in the whole collection about 3.9% have one here.
SMILES,TWEAK Fn14 block,HSP90 refold inh,TROY signal inh,HIF-2a inh,C8 TRAIL sens,aSyn 5UTR inh
Cc1ccccc1-c1ccc2c(c1)C1c3c(-c4ccccc4)nnn3-c3ccccc3C(=O)N1CC2 (stereo not drawn),-21,/,8,-8,-2,/
O=C1NC(=O)C(Nc2ccccc2)C(=O)N1,3,/,-6,-12,-3,/
Cc1ccc(-c2cc(-c3ccc(C)cc3)[n+](-c3ccc(C(=O)[O-])cc3)c(-c3ccc(C)cc3)c2)cc1,1,/,-7,-29,6,83*
COc1cc(/C=C2\C(=O)NC(=O)N(c3ccccc3)C2=O)cc(OC)c1OC,-38,2,-2,14,5,11
COc1ccc(C(SCC(NC(=O)OCc2ccccc2)C(=O)O)c2ccc(OC)cc2)cc1 (stereo not drawn),-25,/,-29,-41,-10,/
CN(C)c1ccc(-[n+]2c(-c3ccccc3)cc(-c3ccccc3)cc2-c2ccccc2)cc1,66*,4,47,35,42,84*
COc1cccc(C(c2nnnn2Cc2ccccc2)N2CCC(n3c(=O)[nH]c4ccccc43)CC2)c1OC (stereo not drawn),39,/,30,-7,27,/
Cc1ccc(-c2cc(-c3ccc(C)cc3)[n+](-c3ccccc3)c(-c3ccc(C)cc3)c2)cc1,92*,/,71*,57*,71*,76*
COc1c(OP2(=S)OCC(C)(C)CO2)cnn(C2CCCCC2)c1=O,-11,/,-5,-78,9,/
C=C1C(=O)OC2CC3(C)OC3CCC(C)=CC(OC(C)=O)C12 (stereo not drawn),76*,/,52*,16,8,/
N#CC(C#N)=Cc1ccc(O)c(O)c1,-5,/,-14,-4,5,/
CCN(CCNc1ccc([N+](=O)[O-])c2cccnc12)S(=O)(=O)c1ccccc1,-17,0,-6,12,1,15
Cc1ccc(N2C(=O)NC(=O)/C(=C/C=C/c3ccco3)C2=O)cc1,18,1,3,64*,19,-76
CCOC(=O)[C@]12Cc3cc(OC)c(OC)cc3[C@H]1N(Cc1ccccc1)C(=O)c1ccccc12,1,/,-3,20,2,/
CC1(C)C(=O)CCC2C1=CCC1C2CCC2(C)C(O)CCC12 (stereo not drawn),-2,/,17,4,-4,/
O=C1NC2C(=CC(O)C(O)C2O)c2cc3c(cc21)OCO3 (stereo not drawn),100*,/,79*,35,31,/
O=C1NC(=S)NC(=O)C1=Cc1ccc(Br)s1,5,-2,3,79*,18,-27
COc1cc(/C=C/c2nc3ccccc3c(=O)n2-c2ccccc2O)ccc1O,56*,-5,18,-8,-7,-13
Cc1ccc(CN2C(=O)NC(=O)C3(Cc4c(nc5ccccn5c4=O)N4CCCCCC43)C2=O)cc1 (stereo not drawn),30,1,87*,14,-2,-1
O=C1CC23c4ccccc4N4C(=O)CC5OCC=C6CN1C2CC6C5C43 (stereo not drawn),-3,/,-3,14,-5,/
N#CC(C#N)=Cc1ccc(-c2ccccc2F)o1,70*,-4,11,-7,-1,/
Clc1cccc(N2Cc3cc(-c4ccccc4)ccc3-n3nncc3C2)c1,50,/,-14,11,-1,/
COc1ccc(C[C@H]2NC[C@H](O)[C@H]2OC(C)=O)cc1,97*,/,82*,91*,86*,112*
Nc1ncc([N+](=O)[O-])s1,11,/,-1,0,-15,/
CCCCCC(=O)N[C@@H](c1ccccc1)[C@@H](O)C(=O)O[C@H]1C[C@@]2(O)[C@@H](OC(=O)c3ccccc3)C3[C@](C)(C(=O)[C@H](O)C(=C1C)C2(C)C)[C@@H](OC1OCC(O)C(O)C1O)C[C@H]1OC[C@@]31OC(C)=O (stereo partly drawn),14,-2,5,10,3,7
SMILES,TWEAK Fn14 block,HSP90 refold inh,TROY signal inh,HIF-2a inh,C8 TRAIL sens,aSyn 5UTR inh
COc1ccc(OC)c(-n2c(O)c(C=Nc3c(C)n(C)n(-c4ccccc4)c3=O)c(=O)[nH]c2=O)c1,-16,0,4,6,-5,-3
c1ccc2c(c1)CN(Cc1ccc3c(c1)OCO3)Cc1cnnn1-2,5,/,8,-2,14,/
Cc1c(NS(=O)(=O)c2ccccc2)ccc([N+](=O)[O-])c1Cl,46,/,59*,-20,8,/
COc1ccc2[nH]c(C)c(CCNCc3cc(OC)c(OC)c(OC)c3)c2c1,-10,1,5,16,-1,-3
C[n+]1c(-c2ccccc2)cc(-c2ccc(Cl)cc2)cc1-c1ccccc1,18,4,21,17,13,0
CCC(C)NC(=O)c1c(N)n(Cc2ccc3c(c2)OCO3)c2nc3ccccc3nc12 (stereo not drawn),16,-1,57*,9,-7,11
c1ccc2c(c1)[nH]c1cnccc12,-7,2,0,9,-7,-11
CNC(=O)O/N=C(\C)Cc1nnn(-c2cc(C)on2)n1,21,1,73*,29,10,2
O=[N+]([O-])c1ccc(CNCCc2ccccc2)cc1,98*,1,-17,-14,-20,-10
O=c1[nH]c2ccccc2n1C1CCN(C(c2ccccc2OC(F)(F)F)c2nnnn2-c2ccc3c(c2)OCCO3)CC1 (stereo not drawn),76*,/,42,-44,-1,/
O=C1NC(=O)C2(Cc3ccccc3N3CCCC32)C(=O)N1c1cccc(Cl)c1 (stereo not drawn),8,6,-2,16,2,-22
COc1cccc2c1C(=O)c1c(O)c3c(c(O)c1C2=O)CC(O)(C(C)=NO)CC3OC1CC(N)C(O)C(C)O1 (stereo not drawn),6,/,8,-11,53*,/
CCOc1ccc([N+](=O)[O-])cc1CNCCc1ccccc1,1,3,12,-2,12,-26
Nc1ccccc1C(=O)OCCOc1ccccc1,67*,1,10,-152,-6,/
O=C1NC(=O)C(C2CCCCCC2)C(=O)N1,7,/,0,12,-12,/
COc1cc(/C=C/c2nc3ccccc3c(=O)n2-c2cccc(O)c2)ccc1O,49,5,12,23,19,22
Cc1ccc(NC(=O)c2ncn(CCCNCCN3CCOCC3)n2)cc1C,70*,/,-1,-2,7,/
Cc1ccc(-c2cc(-c3ccccc3)cc(-c3ccccc3)[n+]2-c2ccccc2)cc1,104*,/,84*,0,91*,85*
C[C@H](CO)N1C[C@H](C)[C@@H](CN(C)C(=O)Oc2ccccc2)OCc2cnnn2CCCC1=O,-5,/,-1,4,-7,/
CCOC(=O)c1cccc(-[n+]2c(-c3ccccc3)cc(-c3ccccc3)cc2-c2ccccc2)c1,24,/,-3,-9,58*,8
